Source: PubChem BioAssay (NCI)
About 79,000 compounds went through this panel and 15% of them were active in at least one assay; those are over-represented in the sample as a whole. Calls of active or inactive are those of the source. Cut-off read from the data, not from the text of the source: active = growth inhibition above about 70%; inactive = the rest.

assay: NCI Yeast Anticancer Drug Screen. Data for the rad50 strain (AID 155);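 note: 0% = growth of vehicle-only cultures of the same strain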; conditions: S. cerevisiae rad50 strain growth inhibition; at 50.0 µM; hits give high values
In short: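 Inhibition values express reduced yeast growth in compound-treated cultures relative to vehicle-treated controls.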

| SMILES | growth inhibition |
| --- | --- |
| N#CNC(=Nc1ccccc1)[N](C#N)[Sn]([c]1ccccc1)([c]1ccccc1)[c]1ccccc1 | 98.7% (active) |
| Cc1cc(Br)cc(C)c1NC(=O)C(=O)CC(=O)c1sc(-n2nc(-c3ccccc3)cc2-c2ccccc2)nc1C | 5.7% (inactive) |
| COc1ccccc1C1c2cc3c(cc2OC(O)(CO)C1C(=O)O)OCO3 (stereo not given) (tested in a mixture with another compound) | -18.4% (inactive) |
| N/C(=N\OC(=O)Nc1ccc(CSc2ccc(Cl)cc2)o1)c1ccccn1 | 2.9% (inactive) |
| COc1cc2c(c(O)c1OC)C(=O)[C@@H]1CCC(=O)N1C2c1ccccc1 (stereo not given in full) | 19.1% (inactive) |
| CC(C)OC(=O)N1CCCC1 | 12% (inactive) |
| COC1=CC(=O)c2ccccc2C1(CCC=C(C)C)C1=NC(C)(C)CO1 (stereo not given) | -27% (inactive) |
| CC(C#N)(CCl)OS(=O)(=O)CCCl (stereo not given) | 37.4% (inactive) |
| COc1ccc(C(C)Nc2cc(OC)c(OC)c(OC)c2)cc1 (stereo not given) | -20.2% (inactive) |
| c1cc2c3c(c1)ccc1ccc4cccc(c4c13)O2 | -26.4% (inactive) |
| CCCCCCCN1C=CCC(S(=O)(=O)N2CCOCC2)=C1 | -15.7% (inactive) |
| O=c1c2cc([N+](=O)[O-])ccc2sc2ccsc12 | 1.6% (inactive) |
| COc1cc([C@@H]2c3cc4c(cc3[C@](C)(O)[C@H]3COC(=O)[C@H]23)OCO4)cc(OC)c1OC | 19.7% (inactive) |
| CC(C)(/C=N\O)NO | -14.8% (inactive) |
| CN(C)c1nc(OC2C(C3COC(C)(C)O3)OC3OC(C)(C)OC32)nc(N(C)C)n1 (stereo not given) | 36.9% (inactive) |
